Experimental data reported in PubChem BioAssay (NCATS).
Inconclusive results are not listed. Activity calls are given as the source filed them. Calls follow the shape of the dose curve; as a rule, active = well fitted curve in the direction sought with a large enough effect; inconclusive = small, poorly fitted or top-dose-only effect, or another doubt; inactive = no such curve, though single readings can be large; an effect the other way counts as inactive or inconclusive.

Assays:
[1] = KB-3-1 Cancer Cell Toxicity qHTS against the NCATS CANVASS Library (AID 1347366); conditions: KB-3-1 viability, CellTiter-Glo luminescence, 72 h; at 15.4 µM (top of the series); also: nearly all actives have a fitted effect of over 75% in size
Method in brief: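 CellTiter-Glo luminescence measured viability after 72 h at 37C. KB-3-1 cells were seeded at 500 per well in DMEM/10% FBS.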

[2] = qHTS for ATAD5 Agonist screened against the NCATS CANVASS Library (AID 1347367);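 also: luciferase reporter driven by ATAD5 which rises upon DNA damage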
Method in brief: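 Genotoxicity via ATAD5-luciferase luminescence after 16 h compound exposure (11-point series) at 37C in HEK293T-ATAD5 cells. CellTiter-Fluor viability read precedes the luminescence read; MMS serves as positive control.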

[3] = G06 Cancer Cell Toxicity qHTS against the NCATS CANVASS Library (AID 1347368); also: nearly all actives have a fitted effect of over 60% in size
Method in brief: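 Viability measured by CellTiterGlo ATP luminescence after 72 hr at 37C, 5% CO2. Canine G06 glioma cells plated at 500/well. Compounds tested as 11-point qHTS titrations.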

[4] = MCF7 Cancer Cell Toxicity qHTS against the NCATS CANVASS Library (AID 1347369); conditions: MCF7 viability, ATP luminescence (CellTiter-Glo), 72 h; at 15.3 µM (top of the series)
Method in brief: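 Cytotoxicity was measured as CellTiterGlo luminescence (ATP) after 72 h at 37 °C. The cells were MCF7 at 500 per well, with an 11-point compound concentration series.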

[5] = qHTS for ATAD5 Antagonist screened against the NCATS CANVASS Library (AID 1347370);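 also: HEK293T cells carrying an ATAD5 luciferase reporter co-treated with 10 µM 5-fluorouridine; nearly all actives have a fitted effect of over 65% in size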
Method in brief: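 Compounds (11-point) co-dosed with 10 µM 5-FUrd for 16 h at 37 °C onto HEK293T-ATAD5 luciferase reporter cells. Viability measured by CellTiter-Fluor fluorescence, then ATAD5 reporter signal by luminescence.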

[6] = J3T Cancer Cell Toxicity qHTS against the NCATS CANVASS Library (AID 1347371);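 also: J3T is a canine glioma cancer cell line seeded at 500 cells per well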
Method in brief: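 Cytotoxicity read as CellTiterGlo ATP luminescence after 72 h incubation (37C, 5% CO2) of J3T canine glioma cells (500/well) with an 11-point compound series.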

[7] = target: Nuclear receptor subfamily 1 group I member 3 (Homo sapiens) (UniProt Q14994); test: qHTS for Constitutive Androstane Receptor (CAR) Antagonist screened against the NCATS CANVASS Library (AID 1347372);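 also: cells stimulated with 50 nM CITCO agonist so inhibition reflects antagonism; luciferase from CYP2B6 promoter reporter driven by hCAR in HepG2 cells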
Nuclear receptor subfamily 1 group I member 3 (Homo sapiens), sequence (Q14994 whole entry, looked up): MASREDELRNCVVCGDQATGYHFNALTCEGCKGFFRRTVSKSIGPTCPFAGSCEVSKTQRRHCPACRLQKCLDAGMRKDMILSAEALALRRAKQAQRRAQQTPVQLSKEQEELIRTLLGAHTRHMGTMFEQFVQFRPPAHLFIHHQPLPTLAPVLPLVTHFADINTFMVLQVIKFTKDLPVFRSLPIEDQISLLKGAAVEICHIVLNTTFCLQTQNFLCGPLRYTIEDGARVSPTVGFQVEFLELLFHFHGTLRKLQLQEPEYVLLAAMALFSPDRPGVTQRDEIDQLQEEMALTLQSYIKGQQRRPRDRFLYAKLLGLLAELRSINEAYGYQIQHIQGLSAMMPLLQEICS
Method in brief: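 Luminescence readout (ONE-Glo, 30 min RT) of CYP2B6-2.2kb reporter in HepG2-hCAR cells after 24hr, 37C treatment with compound against 50 nM CITCO; CellTiter-Fluor viability read beforehand.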

[8] = target: Nuclear receptor subfamily 1 group I member 3 (Homo sapiens) (UniProt Q14994); test: qHTS for Constitutive Androstane Receptor (CAR) Agonist screened against the NCATS CANVASS Library (AID 1347373);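 also: every well also contained 1.5 µM PK11195 alongside the test compound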
Method in brief: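 Agonist mode with 1.5uM PK11195 present: compounds for 24hr on HepG2-hCAR-CYP2B6 cells. CellTiter-Fluor fluorescence (ex 405, em 540 nm) gives viability; ONE-Glo luminescence reports CAR activation.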

[9] = qHTS for Hypoxia signaling pathway (HIF-1) antagonists against the NCATS CANVASS Library (AID 1347374);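 also: HRE-bla ME-180 cells stimulated with cobalt chloride to stabilize HIF-1alpha; nearly all actives have a fitted effect of over 60% in size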
Method in brief: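 Antagonism scored as loss of CoCl2-driven (60 uM stock added) HRE beta-lactamase signal, read by CCF4 FRET at 460/530 nm. Compounds were tested in an 11-point series on ME-180 reporter cells for 17 hrs at 37C, with parallel CellTiter-Glo cytotoxicity.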

[10] = qHTS for Hypoxia signaling pathway (HIF-1) agonists against the NCATS CANVASS Library (AID 1347375)
Method in brief: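 Beta-lactamase reporter under HRE control in ME-180 cells; compounds (11-point qHTS series) added after 5 hrs plating, then 17 hrs at 37C. FRET substrate read after 2 hr; same-well CellTiter-Glo luminescence gave viability and normalization.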

[11] = 10-beta competent E. coli microbial cell viability qHTS against the NCATS CANVASS Library (AID 1347376)
Method in brief: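 Read-out: BacTiter-Glo ATP luminescence, taken 20 min after reagent addition. Beforehand, 10-beta competent E. coli at 0.2 OD had been incubated overnight at 37C with compounds at 11 concentrations.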

[12] = DH5-alpha competent E. coli microbial cell viability qHTS against the NCATS CANVASS Library (AID 1347377)
Method in brief: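 Bacterial viability as ATP-dependent luminescence (BacTiter-Glo), read after overnight 37 °C exposure of DH5-alpha competent E. coli to compounds in 11-point titration.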

[13] = qHTS for H2AX Agonists against the NCATS CANVASS Library (AID 1347378)
Method in brief: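 Phospho-H2AX (S139) in CHO-K1 lysates measured by HTRF, reported as 665/615 nm emission ratio after 24 hr antibody incubation at room temperature. Cells were first treated with a compound series for 3 hr at 37C (0.76% DMSO final).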

[14] = qHTS for Inflammasome Signaling Inhibitors: IL-1-beta AlphaLISA screen against the NCATS CANVASS Library (AID 1347379);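 also: human THP-1 cells primed with LPS then triggered with ATP; secreted IL-1B measured as AlphaLISA emission at 615 nm; lower signal means less IL-1B release which is the wanted effect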
Method in brief: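 Secreted IL-1B from human THP-1 cells quantified by AlphaLISA 16 hr after compound addition (final up to 57.5 uM). A 1 hr compound pretreatment preceded inflammasome activation with 250 ng/mL LPS plus 1.25 mM ATP (final).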

[15] = Inflammasome Signaling qHTS Counterscreen: IL-1-beta AlphaLISA counterscreen against the NCATS CANVASS Library (AID 1347381);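 also: cell-free check with purified IL-1β in medium and no THP-1 cells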
Method in brief: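 Purified IL-1-beta (4 pg/well) + compound, 11-pt conc. series; acceptor beads 6 ug/mL + biotin-Ab 0.6 nM final, 1 h RT; SA-donor 24 ug/ml final, 30 min dark RT; read ex 680/em 615.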

[16] = Cytotoxicity qHTS for assessment of Hepg2 cells membrane integrity screened against the NCATS CANVASS Library (AID 1347387)
Method in brief: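 Membrane damage quantified as fluorescent LDH-release signal (ex 560, em 590 nm) in HepG2 cells treated 5 hr at 37C. qHTS format, 11 concentrations spanning 0.59 nM - 46 uM final, cells plated at 2000 per well the night before.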

[17] = qHTS for Activators of p53 Stress Response Pathway screened against the NCATS CANVASS Library (AID 1347388)
Method in brief: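 p53RE-bla HCT-116 cells (4000/well) were pre-incubated for 5 h, then treated with compound (11 points) for 16 h at 37C. After 2 h with CCF4, the 460/530 nm ratio gave reporter activation; CellTiter-Glo measured viability.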

[18] = qHTS assay for small molecule disruptors of mitochondrial membrane potential screened against the NCATS CANVASS Library (AID 1347389); also: nearly all actives have a fitted effect of over 60% in size
Method in brief: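 Mitochondrial membrane potential in HepG2: 1 h compound treatment (11-point concentration series), 30 min m-MPI dye at 37C, then dual fluorescence of J-aggregates (ex 540/em 590) and monomers (ex 490/em 535); lower red/green ratio indicates depolarization.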

[19] = Secretion counterscreen for inhibitors of the SERCaMP assay screened against the NCATS CANVASS Library (AID 1347390);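 also: light from luciferase secreted into medium read as a measure of general secretion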
Method in brief: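 Counterscreen for secretory-pathway interference: after 4 h attachment, SH-SY5Y-GLuc cells were exposed 20 hours to compounds (final 0.001 - 77 uM), then coelenterazine added and GLuc luminescence recorded; Brefeldin A served as control.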

[20] = qHTS for activators of Nrf2/ARE signaling pathway screened against the NCATS CANVASS Library (AID 1347391); also: nearly all actives have a fitted effect of over 60% in size
Method in brief: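 Eleven-point qHTS, 16 h treatment of HepG2 cells carrying an ARE-driven beta-lactamase reporter; CCF4 ratio read (405 nm excitation, 460 and 530 nm emission), with CellTiter-Glo ATP luminescence for viability.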

Measured: outcome

C[C@@H]1O[C@@H](OC[C@H]2O[C@@H](Oc3c(-c4ccc(O)c(O)c4)oc4cc(O)cc(O)c4c3=O)[C@H](O)[C@@H](O)[C@@H]2O)[C@H](O)[C@H](O)[C@H]1O
inactive: all assays above
